# Laboratory results as given in the supplement of paper PMC8728848.
# This is one part of a sample in which the strongest signals are shown more often than they occur.
# B1: Jacalin (Artocarpus integrifolia) (protein)
# chain: MAYSSLLSLSVLALLFSISSADTRKWFLANGINQNPIGIIEAAVGVSEDLLNLNGMEAKNDEQSGISQTVIVGPWGAKVSTSSNGKAFDDGAFTGIREINLSYNKETAIGDFQVVYDLNGSPYVGQNHKSFITGFTPVKISLDFPSEYIMEVSGYTGNVSGYVVVRSLTFKTNKKTYGPYGVTSGTPFNLPIENGLIVGFKGSIGYWLDYFSMYLSL
# Experiments:
# Assay in all cases: glycan array binding signal (z-score within array); higher = stronger binding
# Settings in all cases: glycan notation: IUPAC condensed, linker removed
# [1] = target: GlcNAc(a1-4)Gal(b1-3)GlcNAc
# Summary of the method: (§1)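 The Consortium for Functional Glycomics database supplied 3228 glycan arrays, of which those lacking an available protein sequence were dropped. The binding signal, a within-array Z-score, was averaged across arrays of the same protein sequence and across linkers. Negative scores can be read as non-binding.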
# [2] = target: GlcNAc(a1-4)Gal(b1-4)GlcNAc(b1-3)Gal(b1-4)GlcNAc(b1-3)Gal(b1-4)GlcNAc
# Summary of the method: as §1
# [3] = target: GlcNAc(b1-2)Gal(b1-3)GalNAc
# Summary of the method: as §1
# [4] = target: GlcNAc(b1-2)Man(a1-3)[GlcNAc(b1-2)Man(a1-6)]Man(b1-4)GlcNAc(b1-4)[Fuc(a1-6)]GlcNAc
# Summary of the method: as §1
# [5] = target: GlcNAc(b1-3)Gal(b1-4)GlcNAc(b1-3)Gal(b1-4)GlcNAc(b1-2)Man(a1-3)[GlcNAc(b1-3)Gal(b1-4)GlcNAc(b1-3)Gal(b1-4)GlcNAc(b1-2)Man(a1-6)]Man(b1-4)GlcNAc(b1-4)[Fuc(a1-6)]GlcNAc
# Summary of the method: as §1
# [6] = target: GlcNAc(b1-3)Gal(b1-4)GlcNAc(b1-3)Gal(b1-4)GlcNAc(b1-2)[GlcNAc(b1-3)Gal(b1-4)GlcNAc(b1-3)Gal(b1-4)GlcNAc(b1-6)]Man(a1-6)[GlcNAc(b1-3)Gal(b1-4)GlcNAc(b1-3)Gal(b1-4)GlcNAc(b1-2)Man(a1-3)]Man(b1-4)GlcNAc(b1-4)[Fuc(a1-6)]GlcNAc
# Summary of the method: as §1
# [7] = target: GlcNAc(b1-3)Gal(b1-4)GlcNAc(b1-3)Gal(b1-4)GlcNAc(b1-3)Gal(b1-4)GlcNAc(b1-2)Man(a1-3)[GlcNAc(b1-3)Gal(b1-4)GlcNAc(b1-3)Gal(b1-4)GlcNAc(b1-3)Gal(b1-4)GlcNAc(b1-2)Man(a1-6)]Man(b1-4)GlcNAc(b1-4)GlcNAc
# Summary of the method: as §1
# [8] = target: GlcNAc(b1-3)Gal(b1-4)GlcNAc(b1-3)Gal(b1-4)GlcNAc(b1-3)Gal(b1-4)GlcNAc(b1-2)Man(a1-3)[GlcNAc(b1-3)Gal(b1-4)GlcNAc(b1-3)Gal(b1-4)GlcNAc(b1-3)Gal(b1-4)GlcNAc(b1-2)Man(a1-6)]Man(b1-4)GlcNAc(b1-4)[Fuc(a1-6)]GlcNAc
# Summary of the method: as §1
# [9] = target: GlcNAc(b1-3)Gal(b1-4)GlcNAc(b1-3)Gal(b1-4)GlcNAc(b1-3)Gal(b1-4)GlcNAc(b1-2)[GlcNAc(b1-3)Gal(b1-4)GlcNAc(b1-3)Gal(b1-4)GlcNAc(b1-3)Gal(b1-4)GlcNAc(b1-6)]Man(a1-6)[GlcNAc(b1-3)Gal(b1-4)GlcNAc(b1-3)Gal(b1-4)GlcNAc(b1-3)Gal(b1-4)GlcNAc(b1-2)Man(a1-3)]Man(b1-4)GlcNAc(b1-4)[Fuc(a1-6)]GlcNAc
# Summary of the method: as §1
# [10] = target: GlcNAc(b1-3)Gal(b1-4)GlcNAc(b1-3)Gal(b1-4)GlcNAc(b1-3)Gal(b1-4)GlcNAc(b1-3)Gal(b1-4)GlcNAc(b1-2)Man(a1-3)[GlcNAc(b1-3)Gal(b1-4)GlcNAc(b1-3)Gal(b1-4)GlcNAc(b1-3)Gal(b1-4)GlcNAc(b1-3)Gal(b1-4)GlcNAc(b1-2)Man(a1-6)]Man(b1-4)GlcNAc(b1-4)GlcNAc
# Summary of the method: as §1
# [11] = target: GlcNAc(b1-3)Gal(b1-4)GlcNAc(b1-3)Gal(b1-4)GlcNAc(b1-3)Gal(b1-4)GlcNAc(b1-3)Gal(b1-4)GlcNAc(b1-2)Man(a1-3)[GlcNAc(b1-3)Gal(b1-4)GlcNAc(b1-3)Gal(b1-4)GlcNAc(b1-3)Gal(b1-4)GlcNAc(b1-3)Gal(b1-4)GlcNAc(b1-2)Man(a1-6)]Man(b1-4)GlcNAc(b1-4)[Fuc(a1-6)]GlcNAc
# Summary of the method: as §1
# [12] = target: GlcNAc(b1-3)Gal(b1-4)GlcNAc(b1-3)Gal(b1-4)GlcNAc(b1-3)Gal(b1-4)GlcNAc(b1-3)Gal(b1-4)GlcNAc(b1-2)[GlcNAc(b1-3)Gal(b1-4)GlcNAc(b1-3)Gal(b1-4)GlcNAc(b1-3)Gal(b1-4)GlcNAc(b1-3)Gal(b1-4)GlcNAc(b1-6)]Man(a1-6)[GlcNAc(b1-3)Gal(b1-4)GlcNAc(b1-3)Gal(b1-4)GlcNAc(b1-3)Gal(b1-4)GlcNAc(b1-3)Gal(b1-4)GlcNAc(b1-2)Man(a1-3)]Man(b1-4)GlcNAc(b1-4)[Fuc(a1-6)]GlcNAc
# Summary of the method: as §1
# [13] = target: GlcNAc(b1-3)Gal(b1-4)GlcNAc(b1-3)Gal(b1-4)GlcNAc(b1-3)GalNAc
# Summary of the method: as §1
# [14] = target: GlcNAc(b1-3)Gal(b1-4)GlcNAc(b1-3)[GlcNAc(b1-3)Gal(b1-4)GlcNAc(b1-3)]GalNAc
# Summary of the method: as §1
# [15] = target: Neu5Ac(a2-3)Gal(b1-3)GalNAc(b1-3)Gal(b1-4)GlcNAc
# Summary of the method: as §1
# [16] = target: Neu5Ac(a2-3)Gal(b1-3)GalNAc(b1-4)[Neu5Ac(a2-3)]Gal(b1-4)Glc
# Summary of the method: as §1
# [17] = target: Neu5Ac(a2-3)Gal(b1-3)GlcNAc(b1-2)Man
# Summary of the method: as §1
# [18] = target: Neu5Ac(a2-3)Gal(b1-3)GlcNAc(b1-3)Gal(b1-4)GlcNAc
# Summary of the method: as §1
# [19] = target: Neu5Ac(a2-3)Gal(b1-3)]Neu5Ac(a2-3)Gal(b1-4)]GlcNAc
# Summary of the method: as §1
# [20] = target: Neu5Ac(a2-6)Gal(b1-4)GlcNAc(b1-2)Man(a1-3)[Neu5Ac(a2-3)Gal(b1-4)GlcNAc(b1-2)Man(a1-6)]Man(b1-4)GlcNAc(b1-4)GlcNAc
# Summary of the method: as §1
# [21] = target: Neu5Ac(a2-6)Gal(b1-4)GlcNAc(b1-2)Man(a1-6)Man(b1-4)GlcNAc(b1-4)GlcNAc
# Summary of the method: as §1
# [22] = target: Neu5Gc(a2-6)Gal(b1-4)GlcNAc
# Summary of the method: as §1
binder,measurement,setting,value
B1,glycan array binding signal (z-score),[1],0.435
same,glycan array binding signal (z-score),[2],2.63
same,glycan array binding signal (z-score),[3],2.21
same,glycan array binding signal (z-score),[4],0.257
same,glycan array binding signal (z-score),[5],2.52
same,glycan array binding signal (z-score),[6],2.41
same,glycan array binding signal (z-score),[7],3.65
same,glycan array binding signal (z-score),[8],3.32
same,glycan array binding signal (z-score),[9],4.09
same,glycan array binding signal (z-score),[10],4.05
same,glycan array binding signal (z-score),[11],4.23
same,glycan array binding signal (z-score),[12],5.64
same,glycan array binding signal (z-score),[13],1.03
same,glycan array binding signal (z-score),[14],0.857
same,glycan array binding signal (z-score),[15],-0.336
same,glycan array binding signal (z-score),[16],-0.262
same,glycan array binding signal (z-score),[17],-0.194
same,glycan array binding signal (z-score),[18],-0.274
same,glycan array binding signal (z-score),[19],-0.263
same,glycan array binding signal (z-score),[20],-0.241
same,glycan array binding signal (z-score),[21],-0.259
same,glycan array binding signal (z-score),[22],-0.247
